A short description of test [1]: compounds binding Alexa647 anti-His antibody – biochemical, small-molecule microarray, 635 nm fluorescence, artefact control for SMM control protein annotation, primary screen (AID 1128).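 Also: score merges feature fluorescence with signal-to-noise for each printed compound spot.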 The note with it: higher = more signal.
The subject of test [2] is Human papillomavirus type 1a E7 protein (residues 1-88). Description: HPV1a E7 small-molecule binders, primary screen, biochemical, small-molecule microarray, residues 1-88, 635 nm (AID 1129). The note with it: small-molecule microarray binding, fluorescence 635 nm; higher = more signal.
Test [3] deals with Focal adhesion kinase 1 (Homo sapiens) (UniProt Q05397). The test is described as follows: PTK2 protein binding on printed compound slides – biochemical, small-molecule microarray, 635/667 nm fluorescence, BSA, DTT, primary screen (AID 1130).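 Also: composite of spot emission at 667 nm and signal to noise over triplicate slides.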 As to conditions: 635 nm fluorescence, higher = more signal.
For test [4], the system named is Fibrinogen (Alexa647-labelled). Description: Alexa647-fibrinogen binding to printed small molecules – biochemical, small-molecule microarray, 635/667 nm fluorescence, artefact control for SMM control-protein annotation, profiling panel (AID 1131).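 Also: z-score merges 667 nm fluorescence with per-spot signal-to-noise over triplicate slides.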 The note with it: fibrinogen-A647 binding fluorescence, higher = more signal.
The target of test [5] is Follistatin (Homo sapiens) (UniProt P19883). Description: FST protein binding to printed compounds – biochemical, small-molecule microarray, 635/667 nm fluorescence, primary screen (AID 1132). As to conditions: 635 nm fluorescence, higher = more signal.
Test [6] deals with Fibroblast growth factor 2 (Homo sapiens) (UniProt P09038). Description: basic fibroblast growth factor binding to printed compounds – biochemical, small-molecule microarray, 635/667 nm fluorescence, primary screen (AID 1133). As to conditions: FGF2, fluorescence 635/667, higher = more signal.
Test [7] can be described thus: JC-1 mitochondrial potential readout, lung cancer cells – cell-based, A549, JC-1 fluorescence, basal, 24 h, 100 nL, profiling panel (AID 1138).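 Also: A549 lung adenocarcinoma cells under basal conditions with no added stimulus; test concentration not given here.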 The note with it: higher = more signal.
Test [8] has as its system Lefty1. The test is described as follows: Lefty1 protein binding to printed compounds – biochemical, small-molecule microarray, 635/667 nm fluorescence, primary screen (AID 1139). As to conditions: fluorescence 635/667, higher = more signal.
The test system of test [9] is wheat germ agglutinin (Triticum aestivum), Alexa647-labelled. The test is described as follows: Alexa647-WGA lectin binding to printed small molecules – biochemical, small-molecule microarray, 635/667 nm fluorescence, artefact control for SMM control-protein annotation, profiling panel (AID 1140).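 Also: score merges 667 nm feature emission with signal to noise over triplicate slides.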 As to conditions: WGA-A647 binding, 635 nm fluorescence, higher = more signal.

The target of test [10] is Luciferin 4-monooxygenase (Photinus pyralis) (UniProt P08659). Description: inhibition of purified Photinus pyralis luciferase – biochemical, luminescence, purified enzyme, 2006 set, primary screen (AID 1141).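 Also: cell-free assay with purified firefly luciferase at 100 ng per well in PBS; test concentration not given here.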 As to conditions: purified firefly luciferase, SteadyGlo luminescence, 30 min; higher = more signal, called active from +8 up or from −8 down.
Test [11] has as its system Wnt5a (protein binding on small-molecule microarray). The test is described as follows: small molecules binding Wnt5a protein – biophysical, small-molecule microarray, 635/667 nm fluorescence, primary screen (AID 1142).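 Also: fluorescence read at 667 nm with signal to noise per printed feature.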 As to conditions: 635 nm fluorescence, higher = more signal.
Test [12] can be described thus: ATP-based viability of Huh7 replicon cells – cell-based, CellTiter-Glo luminescence, basal, 48 h, cytotoxicity control for HCV replication inhibitor project, primary screen (AID 1143).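 Also: Huh7 hepatoma cells carrying a hepatitis C replication reporter with no stimulus; test concentration not given here.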 As to conditions: higher = more signal, called active from +8 up or from −8 down. (Replicon systems follow genome replication, usually without infectious particles.)
A short description of test [13]: basal CRE-LacZ reporter activity in PC12 – cell-based, unstimulated, primary screen (AID 1145). As to conditions: no forskolin, luminescence, 4.5 h, higher = more signal, called active from +8 up or from −8 down.
A short description of test [14]: forskolin-driven CRE-LacZ activity in PC12 – cell-based, CRE-LacZ reporter, forskolin-stimulated, primary screen (AID 1146).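 Also: PC12 cells with 6xCRE LacZ reporter stimulated by forskolin 10 µM; beta-galactosidase reporter signal reflecting CREB driven transcription.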 The note with it: luminescence, 4.5 h, higher = more signal, called active from +8 up or from −8 down.
Test [15] has as its target Streptavidin (Streptomyces avidinii) (UniProt P22629). The test is described as follows: compounds binding control protein streptavidin – biophysical, small-molecule microarray, 635/667 nm fluorescence, artefact control for SMM compound annotation, primary screen (AID 1147).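 Also: signal reflects streptavidin binding to arrayed compounds as a control protein.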 The note with it: higher = more signal.
The nature of test [16]: probe aInhba binding on compound microarray – biochemical, small-molecule microarray, 635/667 nm fluorescence, primary screen (AID 1148).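 Also: score merges 667nm spot fluorescence with signal-to-noise for antibody binding to printed compounds.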 As to conditions: higher = more signal.
Test [17] deals with Torsin-1A (Homo sapiens) (UniProt O14656). Description: TOR1A wild-type binding on microarray – cell lysate, small-molecule microarray, lysate, 635/667 nm, primary screen (AID 1149). The note with it: COS7 hTOR1A-WT lysate, 635 nm fluorescence, higher = more signal.
The target is the same in test [18]. Description: torsin A mutant lysate binding on microarrays – cell lysate, small-molecule microarray, COS7 lysate, 635/667 nm fluorescence, primary screen (AID 1150).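 Also: score pools 667 nm emission and signal to noise measuring lysate protein binding.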 As to conditions: COS7 hTOR1A mutant lysate, 635 nm fluorescence, higher = more signal.
For test [19], the system named is Sonic hedgehog protein (Shh). Description: Sonic hedgehog microarray binding compounds – biochemical, small-molecule microarray, 635/667 nm fluorescence, primary screen (AID 1151).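 Also: Shh protein binding to compounds spotted on small-molecule microarray slides; score combines spot fluorescence intensity with signal-to-noise across triplicate slides.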 As to conditions: 635 nm fluorescence, higher = more signal.

Calls of active or inactive are those of the source.

Chain of Luciferin 4-monooxygenase (Photinus pyralis) (P08659 whole entry, looked up): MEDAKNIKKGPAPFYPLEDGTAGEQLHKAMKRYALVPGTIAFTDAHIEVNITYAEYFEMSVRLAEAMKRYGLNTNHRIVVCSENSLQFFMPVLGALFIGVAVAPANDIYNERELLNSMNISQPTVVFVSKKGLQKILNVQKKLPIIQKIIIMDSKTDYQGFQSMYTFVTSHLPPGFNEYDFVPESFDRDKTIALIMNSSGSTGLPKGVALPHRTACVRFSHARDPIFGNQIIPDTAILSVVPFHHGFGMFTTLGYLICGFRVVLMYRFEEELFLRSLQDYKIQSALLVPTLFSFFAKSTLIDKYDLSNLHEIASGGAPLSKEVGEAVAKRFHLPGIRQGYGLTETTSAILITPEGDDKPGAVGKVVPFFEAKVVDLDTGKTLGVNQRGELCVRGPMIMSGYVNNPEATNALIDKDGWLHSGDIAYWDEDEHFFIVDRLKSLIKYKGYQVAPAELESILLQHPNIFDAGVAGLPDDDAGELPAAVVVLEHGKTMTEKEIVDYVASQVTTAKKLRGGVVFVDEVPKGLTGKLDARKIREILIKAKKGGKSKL
Chain of Fibroblast growth factor 2 (Homo sapiens) (P09038 whole entry, looked up): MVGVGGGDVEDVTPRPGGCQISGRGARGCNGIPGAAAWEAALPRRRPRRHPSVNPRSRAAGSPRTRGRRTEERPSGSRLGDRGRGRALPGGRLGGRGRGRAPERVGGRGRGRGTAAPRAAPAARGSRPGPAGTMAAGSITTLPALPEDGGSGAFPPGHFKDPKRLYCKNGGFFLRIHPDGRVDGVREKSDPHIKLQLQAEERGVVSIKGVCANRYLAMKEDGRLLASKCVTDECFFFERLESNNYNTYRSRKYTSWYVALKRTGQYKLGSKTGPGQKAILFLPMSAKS
Chain of Torsin-1A (Homo sapiens) (O14656 whole entry, looked up): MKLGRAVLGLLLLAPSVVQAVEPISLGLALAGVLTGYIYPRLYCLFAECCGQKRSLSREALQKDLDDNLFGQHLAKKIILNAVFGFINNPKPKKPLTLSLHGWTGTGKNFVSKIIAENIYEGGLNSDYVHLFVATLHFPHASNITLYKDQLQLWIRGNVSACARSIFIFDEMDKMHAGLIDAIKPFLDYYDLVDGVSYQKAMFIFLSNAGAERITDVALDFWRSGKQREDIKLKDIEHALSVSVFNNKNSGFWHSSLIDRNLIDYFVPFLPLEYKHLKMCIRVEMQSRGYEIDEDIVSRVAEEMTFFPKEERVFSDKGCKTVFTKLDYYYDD
Chain of Follistatin (Homo sapiens) (P19883 whole entry, looked up): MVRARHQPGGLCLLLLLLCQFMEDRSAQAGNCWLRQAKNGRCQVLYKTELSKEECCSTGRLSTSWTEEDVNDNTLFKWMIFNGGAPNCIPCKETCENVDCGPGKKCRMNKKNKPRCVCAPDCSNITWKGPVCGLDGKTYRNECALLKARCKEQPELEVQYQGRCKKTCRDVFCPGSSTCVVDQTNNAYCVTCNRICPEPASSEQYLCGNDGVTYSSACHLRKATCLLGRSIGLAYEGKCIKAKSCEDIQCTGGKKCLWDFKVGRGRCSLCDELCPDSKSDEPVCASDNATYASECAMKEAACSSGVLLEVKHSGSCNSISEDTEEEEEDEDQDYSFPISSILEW
Chain of Focal adhesion kinase 1 (Homo sapiens) (Q05397 whole entry, looked up): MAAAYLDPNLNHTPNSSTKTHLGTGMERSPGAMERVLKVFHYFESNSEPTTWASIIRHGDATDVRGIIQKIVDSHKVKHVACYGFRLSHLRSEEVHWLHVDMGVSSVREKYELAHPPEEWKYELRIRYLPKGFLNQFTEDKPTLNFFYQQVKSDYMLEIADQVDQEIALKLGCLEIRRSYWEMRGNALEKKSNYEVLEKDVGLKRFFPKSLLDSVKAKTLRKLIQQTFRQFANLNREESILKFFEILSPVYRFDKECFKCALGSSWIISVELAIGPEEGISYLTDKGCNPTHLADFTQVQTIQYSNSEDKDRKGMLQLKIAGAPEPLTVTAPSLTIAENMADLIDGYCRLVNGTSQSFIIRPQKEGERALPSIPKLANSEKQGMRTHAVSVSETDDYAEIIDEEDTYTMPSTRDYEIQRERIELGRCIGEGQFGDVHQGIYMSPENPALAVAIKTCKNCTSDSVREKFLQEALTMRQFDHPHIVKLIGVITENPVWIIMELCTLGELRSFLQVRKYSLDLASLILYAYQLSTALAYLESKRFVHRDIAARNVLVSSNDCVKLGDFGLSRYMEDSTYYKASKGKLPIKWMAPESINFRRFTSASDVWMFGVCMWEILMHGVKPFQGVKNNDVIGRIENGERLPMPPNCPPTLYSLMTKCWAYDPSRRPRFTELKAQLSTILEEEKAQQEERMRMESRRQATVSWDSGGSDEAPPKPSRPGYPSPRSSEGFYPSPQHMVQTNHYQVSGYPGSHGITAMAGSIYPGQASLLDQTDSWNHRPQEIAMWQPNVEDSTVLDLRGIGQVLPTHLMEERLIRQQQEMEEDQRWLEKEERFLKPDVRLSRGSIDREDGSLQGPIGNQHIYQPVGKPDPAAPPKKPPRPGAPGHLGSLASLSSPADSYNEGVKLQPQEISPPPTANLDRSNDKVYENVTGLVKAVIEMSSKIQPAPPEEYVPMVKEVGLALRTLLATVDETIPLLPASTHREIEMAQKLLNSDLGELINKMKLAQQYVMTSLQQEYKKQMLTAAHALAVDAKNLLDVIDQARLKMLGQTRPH
Chain of Streptavidin (Streptomyces avidinii) (P22629 whole entry, looked up): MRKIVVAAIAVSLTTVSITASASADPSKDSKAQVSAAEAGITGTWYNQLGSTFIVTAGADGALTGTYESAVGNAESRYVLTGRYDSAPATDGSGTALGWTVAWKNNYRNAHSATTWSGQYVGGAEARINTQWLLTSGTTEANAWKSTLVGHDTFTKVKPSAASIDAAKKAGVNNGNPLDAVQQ

Take `COCCOC(=O)N1C(=O)[C@@]2(c3cc(C#CCNC(N)=O)ccc31)[C@H](c1ccc(OCCO)cc1)N1[C@H](c3ccccc3)[C@H](c3ccccc3)OC(=O)[C@H]1[C@@H]2C(=O)Nc1nc2ccccc2s1`: the composite z-score in [1] was 0.0799; in [2], -0.393; in test [3], 0.0616; in [4], 0.398; in test [5], 1.28; in test [6], 0.779. For the same molecule, the composite z-score in test [8] was 0.83; in test [9], 0.755; in test [11] it was 0.483; in [15], 0.422; in test [16], -0.224; in test [17], 0.72. Further, the composite z-score was 0.471 in [18] and 1.6 in test [19]. Also, the z-score in [7] was -2.32; in [10], -3.42 (inactive); in test [12], -1.6 (inactive); in [13] it was 0.627 (inactive); in [14], -1.2 (inactive).

Consider `C=C(COC)/C(=C/C[C@@H](OC(=O)c1ccncc1)c1ccc(OCCO)cc1)c1cc(C(=O)OC)ccc1OC`, for which the composite z-score in test [1] turned out to be 2.06; in [2] it was 1.21; in test [3], 1.21; in test [4] it was 0.791; in test [5], 0.59; in test [6], 0.334. Also, the composite z-score was determined as 0.716 in [8]; 1.3 in [9]; 0.147 in [11]; 1.14 in test [15]; 0.0212 in test [16]; 1.06 in test [17]. For the same molecule, the composite z-score in test [18] worked out at 0.838; in test [19], 0.811. In addition, the z-score in test [7] was 2.2; in [10], -2.22 (inactive); in [12], -2.43 (inactive); in [13], 9.09 (active); in [14], -2.02 (inactive).

On to `CCN1C(C)=C(C(=O)OC)[C@@H](c2ccccc2)N2C(=O)[C@](O)(C(=O)OC)[C@@H](c3ccccc3)C(C(C)=O)=C12`, for which the composite z-score in test [1] was 0.189; in test [2], 0.0108; in test [3], -0.413; in [4], -1.11; in [5] it was 0.679; in test [6], 1.05. The composite z-score in [8] was 1.1; in test [9] it was -0.531; in [11], 0.223; in test [15] it was -0.0371; in test [16], -0.177; in test [17] it was 0.142. Besides, the composite z-score in [18] came to 0.355; in test [19], 1.75. In addition, the z-score is -0.21 in test [7]; -1.03 (inactive) in test [10]; -5.29 (inactive) in [12]; 0.106 (inactive) in test [13]; -1.04 (inactive) in test [14].

Consider `CCN1C(C)=C(C(=O)OC)[C@@H](c2ccccc2)N2C(=O)[C@@]3(C(=O)OC)O[C@@]12[C@@H]1C(=O)N(c2ccccc2)C(=O)[C@@H]13`, for which the composite z-score was 1.44 in test [1]; 0.678 in [2]; 0.231 in test [3]; 0.389 in test [4]; 0.462 in test [5]; 1.51 in test [6]. Besides, the composite z-score in test [8] was 1.27; in [9], 0.238; in test [11] it was 0.313; in [15], 0.424; in test [16], -0.211; in test [17] it was 0.224. Further, the composite z-score came to 0.644 in test [18] and 0.798 in test [19]. Further, the z-score is 0.507 in [7]; -0.569 (inactive) in [10]; -1.77 (inactive) in test [12]; 0.384 (inactive) in [13]; -1.28 (inactive) in [14].

For `Cc1ccc(S(=O)(=O)c2cc3oc2CC[C@@H](CO)NC(=O)N(C)Cc2cn(nn2)C[C@H](Cc2ccccc2)NC3=O)cc1`, the composite z-score in [1] is 3.02; in test [2], -0.157; in [3], 2.07; in test [4], 0.814; in [5] it was -0.0009; in [6] it was 0.108. Further, the composite z-score in [8] was -0.442; in test [9] it was -0.0961; in test [11] it was -0.0319; in [15], -0.183; in test [16], -0.0335; in [17], 0.285. In addition, the composite z-score in [18] turned out to be 0.501; in test [19], 0.0007. The z-score in [7] was 1.95; in test [10], -1.53 (inactive); in test [12], -0.0124 (inactive); in test [13], -0.332 (inactive); in test [14], -0.58 (inactive).

For `CO[C@@H]1COC(=O)[C@H](C)NC(=O)CC=C[C@@H](C)[C@H](OC)COC(=O)[C@H](C)NC(=O)CC=C[C@H]1C`, the composite z-score was 0.284 in test [1]; 0.207 in test [2]; 0.0533 in test [3]; 0.38 in [4]; 0.614 in test [5]; 0.989 in test [6]. In addition, the composite z-score in [8] is 0.59; in [9], 0.222; in test [11], 0.151; in test [15], 1.17; in test [16] it was 0.0659; in test [17], 0.678. Further, the composite z-score in test [18] was -0.0045; in [19], 0.622. Besides, the z-score in [7] is 1.64; in test [10], -1.57 (inactive); in test [12] it was -0.164 (inactive); in test [13] it was -0.205 (inactive); in test [14], -0.759 (inactive).

(Values after PubChem BioAssay.)
